Screens from PubChem.
Rows were chosen to be rich in hits. Some 2.1% of all compounds tested hit in one or more screens of this group.
MsrA act: bovine methionine sulfoxide reductase A activation; purified bovine MsrA, absorbance read-out; activation, % at 10.6 µM; actives 0.3% (n = 360,000); in the data active = activation above about 7.5%
MsrA inhibitor: inhibitors of bovine MsrA | AID 651718 | inhibition, % at 15.5 µM | purified bovine MsrA, absorbance read-out | actives 0.75% (n = 360,000)
ABCB6 inh 2: inhibitors of human ABC transporter ABCB6 | actives 0.19% (n = 360,000) | Q9NP58 | AID 602162 | K562-ABCB6 porphyrin accumulation, flow cytometry, 1 h; active compounds read low | fluorescence ratio to DMSO, % at 10 µM;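 active = fluorescence ratio to DMSO below 75%, the collection mean minus 3 SD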;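 also: signal is porphyrin accumulated inside mitochondria; lower ratio means ABCB6 inhibition with less porphyrin fluorescence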
Target sequence (Q9NP58 whole entry, looked up): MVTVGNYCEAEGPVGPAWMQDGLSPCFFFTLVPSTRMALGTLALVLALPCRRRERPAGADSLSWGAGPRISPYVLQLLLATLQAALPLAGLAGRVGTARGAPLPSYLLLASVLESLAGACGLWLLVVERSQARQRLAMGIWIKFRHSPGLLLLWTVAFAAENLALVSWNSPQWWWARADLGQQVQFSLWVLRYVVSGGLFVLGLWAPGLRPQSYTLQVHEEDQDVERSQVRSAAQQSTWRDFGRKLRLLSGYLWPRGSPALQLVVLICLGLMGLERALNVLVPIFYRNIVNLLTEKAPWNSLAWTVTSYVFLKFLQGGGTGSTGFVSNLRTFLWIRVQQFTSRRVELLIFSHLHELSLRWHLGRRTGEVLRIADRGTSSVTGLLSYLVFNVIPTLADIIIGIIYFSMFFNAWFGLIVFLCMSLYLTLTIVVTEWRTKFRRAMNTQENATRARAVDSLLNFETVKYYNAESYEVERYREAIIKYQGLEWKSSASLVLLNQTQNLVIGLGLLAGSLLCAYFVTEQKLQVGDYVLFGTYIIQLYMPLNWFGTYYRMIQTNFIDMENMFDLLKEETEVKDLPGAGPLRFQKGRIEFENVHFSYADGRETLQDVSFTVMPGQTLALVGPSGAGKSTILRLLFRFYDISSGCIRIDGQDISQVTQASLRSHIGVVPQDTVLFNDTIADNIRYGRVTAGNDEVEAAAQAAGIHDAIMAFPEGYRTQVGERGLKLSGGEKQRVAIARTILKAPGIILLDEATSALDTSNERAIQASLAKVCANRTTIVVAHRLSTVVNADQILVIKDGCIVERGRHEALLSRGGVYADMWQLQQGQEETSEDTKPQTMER
SMARCA2 act: activators of SMARCA2 function; MG213 cells, MMTV-luciferase reporter, dexamethasone, overnight; activation, % at 9.1 µM; actives 1% (n = 370,000); AID 652017; in the data active = activation above about 7.8%
MsrA conf: bovine MsrA inhibition, confirmed; shares compounds with MsrA inhibitor; purified bovine MsrA, absorbance read-out; inhibition, % at 15.5 µM; actives 41% (n = 2,300); AID 651822;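 also: coupled to thioredoxin reductase with NADPH and selenocystamine and DMSO as substrate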
Large screens that a line does not name were inactive (follow-up assays come after a bar, where shown). Rule as the data show it, unless noted: active = inhibition above about 4.5%; inactive = the rest.

COc1ccc(/C=N/NC(=O)c2cccnc2)cc1COc1ccc([N+](=O)[O-])c(C)c1	MsrA inhibitor 4.7 | MsrA conf inactive
COc1cccc(/C=N/NC(=S)Nc2cccc(C(=O)O)c2)c1	none
O=C(N/N=C/c1ccncc1)c1ccc2c(c1)OCO2	none
Nc1ccc2c(C(F)(F)F)cc(C(F)(F)F)nc2n1	none
COc1ccc2c(c1)[C@@]1(OCCC=C[C@H]1C)C(=O)N2Cc1ccc(F)cc1	none (no result: MsrA act, ABCB6 inh 2)
COCc1cc(C)n(CC(=O)N/N=C/c2ccc(-c3ccc(Cl)c(C(=O)O)c3)o2)c(=O)c1C#N	MsrA inhibitor 9.1 | MsrA conf 9.7
COc1ccc(/C=C/C(=O)C2(O)CCCCC2)cc1	MsrA inhibitor 5.2 | MsrA conf inactive
CS/C(=C/[N+](=O)[O-])Nc1cccc2c1C(C)CC2(C)C (stereo not drawn)	MsrA inhibitor 23 | MsrA conf 20
CN(C)c1ccc(/C=N/Nc2cccc(C(=O)O)c2)cc1	MsrA inhibitor 5.1 | MsrA conf inactive
N#Cc1ccc(CSc2nnc(NC(=O)c3ccc4ncsc4c3)s2)cc1	none
COc1cc(OC)c(OC)cc1/C=N/NC(=S)NCC1CCCO1 (stereo not drawn)	MsrA inhibitor 5.9 | MsrA conf 4.9
COC(=O)[C@]12C[C@H](CC(=O)NCc3ccc(OC)c(OC)c3)C(=O)N(Cc3ccco3)C1=C[C@H](C(C)C)O[C@@H]2C1CC1	none (no result: MsrA act, MsrA inhibitor, ABCB6 inh 2)
COCCCNC(=S)N(CCCO)Cc1cc2cc3c(cc2[nH]c1=O)OCO3	none
COc1ccc(C=NNC(=S)Nc2ccc(F)cc2)cc1OC	MsrA inhibitor 5.7 | MsrA conf inactive
O=C(O)COc1ccccc1/C=N/Nc1ccc(S(=O)(=O)Nc2ccc(Cl)cc2)cc1[N+](=O)[O-]	none
CCOC(=O)c1nnn(-c2nonc2-c2ccccc2)c1C	MsrA inhibitor 19.0 | MsrA conf 13.6
Cc1nc2ccccn2c(=O)c1NC(=O)c1cccc2ccccc12	none
CCc1cc(C(=O)O)c(NC(=O)/C=C/c2ccc(OC)c(OC)c2)s1	MsrA inhibitor 5.6 | MsrA conf 4.9
Cc1c(=O)n(OCc2ccccn2)c2ccccc2[n+]1[O-]	MsrA inhibitor 4.9 | MsrA conf inactive
O=C(CSc1nnc(-c2cccnc2)n1-c1ccccc1)Nc1cccc2ccccc12	none (no result: MsrA act, MsrA inhibitor, ABCB6 inh 2)
Cc1ccccc1CN1CCCCC(NC(=O)Nc2ccccc2-c2ccccc2)C1=O (stereo not drawn)	none (no result: MsrA act, MsrA inhibitor, ABCB6 inh 2)
CCCc1n[nH]c2c1/C(=N\OCC)CC(C)(C)C2	MsrA inhibitor 4.8 | MsrA conf inactive
COCCCNC(=S)N(CCCO)Cc1cc2cc3c(cc2[nH]c1=O)OCCO3	MsrA inhibitor 5.0 | MsrA conf inactive
CN(C)CCNC(=O)c1ccccc1	none
O=C(NCCc1ccc(F)cc1)c1ccc2c(c1)ncn2C1CCCCC1	none (no result: MsrA act, MsrA inhibitor, ABCB6 inh 2)
COC(=O)N1[C@H](C)C=C[C@]1(Cc1ccccc1)C(=O)NCCCNc1ncc(C(F)(F)F)cc1Cl	MsrA inhibitor 37.1 | MsrA conf 36.8
O=C(Nc1nc(-c2nc3ccccc3s2)cs1)c1ccc(S(=O)(=O)N2CCOCC2)cc1	MsrA inhibitor 5.0 | MsrA conf inactive
Oc1ccc(/C=N\Nc2cc(N3CCOCC3)nc(N3CCOCC3)n2)c(O)c1	MsrA inhibitor 5.3 | MsrA conf inactive
COc1ccc(N=Cc2c(C)[nH][nH]c2=O)cc1	MsrA inhibitor 5.4 | MsrA conf inactive
CC(=O)c1ccc(N2CCN(C(=O)C3CCCN(S(=O)(=O)c4cnc[nH]4)C3)CC2)cc1 (stereo not drawn)	MsrA inhibitor 5.1 | MsrA conf inactive
CCn1c(SCC(=O)NN=Cc2c(C)nn(-c3ccccc3)c2C)nnc1-c1ccc(OC)c(OC)c1	none (no result: MsrA act, MsrA inhibitor, ABCB6 inh 2)
COc1ccc(/C=C/C(=O)Nc2ccc(C(N)=O)cc2)cc1OC	MsrA inhibitor 5.0 | MsrA conf 5.0
COc1ccc(/C=C/C(=O)Nc2ccccc2C(=O)O)cc1OC	MsrA inhibitor 5.2 | MsrA conf 5.4
COc1ccc2nc(NC(=S)N(C)C)sc2c1	MsrA inhibitor 6.3 | MsrA conf inactive
CCOC(=O)C1CCN(S(=O)(=O)c2ccc(Cl)cc2OC)CC1	none
COc1cc(/C=N/Nc2ccccn2)cc(OC)c1O	MsrA inhibitor 6.0 | MsrA conf inactive
O=C(N/N=C/c1ccc2c(c1)OCO2)c1ccc(Br)o1	MsrA inhibitor 7.5 | MsrA conf 8.3
CCN(CC)S(=O)(=O)c1ccc(N/N=C/c2ccccc2OCC(=O)O)c([N+](=O)[O-])c1	MsrA inhibitor 5.6 | MsrA conf inactive
COc1ccc(CN2C[C@]3(C=C(C)Cn4c(=O)n(-c5ccccc5)c(=O)n43)N=C2NC(=O)c2ccccc2)c(OC)c1	none (no result: MsrA act, MsrA inhibitor, ABCB6 inh 2)
